High-throughput results from PubChem BioAssay.
NPC1 prom act = NPC1 promoter activation; Huh7 NPC1 promoter luciferase reporter, 24 h; 320,000 compounds, 2.4% hits; Potency, µM (highest dose often 9.22 µM), for the others: at the top dose activation, hits mostly activators; further: % of control where 0% means no effect; nearly all actives have a fitted effect of over 60% in size
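Compounds in DMSO were transferred onto Huh7 NPC1-luciferase reporter cells pre-incubated 2 h; after 24 h at 37 °C, Amplite reagent was dispensed and luminescence recorded 10 min later.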
FLuc modulator = inhibits or activates purified firefly luciferase, miR-21 counter-screen | purified FLuc, Km substrates, luminescence inhibition | Potency, µM (series often up to 57.5 µM), without a hit: at the highest dose activity change, negative = inhibition, actives largely listed as inhibitors | 360,000 compounds, 6.9% hits | AID 588342;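 further: plate controls were vehicle for no effect and reference inhibitor for full effect; nearly all actives have a fitted effect of over 55% in size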
Target sequence (P08659 whole entry, looked up): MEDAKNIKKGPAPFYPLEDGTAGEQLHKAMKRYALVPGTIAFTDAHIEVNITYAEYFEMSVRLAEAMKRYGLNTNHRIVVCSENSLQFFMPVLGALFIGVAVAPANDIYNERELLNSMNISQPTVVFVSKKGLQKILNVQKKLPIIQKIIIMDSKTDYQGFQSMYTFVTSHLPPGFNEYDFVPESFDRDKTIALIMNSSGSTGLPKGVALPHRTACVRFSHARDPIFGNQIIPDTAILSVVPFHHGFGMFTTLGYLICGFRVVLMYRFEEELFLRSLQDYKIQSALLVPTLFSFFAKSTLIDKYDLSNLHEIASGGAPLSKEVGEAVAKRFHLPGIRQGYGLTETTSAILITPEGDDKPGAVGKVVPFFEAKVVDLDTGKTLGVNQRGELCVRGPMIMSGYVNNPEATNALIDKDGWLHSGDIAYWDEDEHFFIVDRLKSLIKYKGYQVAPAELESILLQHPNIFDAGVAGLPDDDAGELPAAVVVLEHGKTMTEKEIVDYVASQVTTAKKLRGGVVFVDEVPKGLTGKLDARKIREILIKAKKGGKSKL
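Biochemical qHTS of compounds, final roughly 60 µM downward over six points, against 10 nM purified firefly luciferase using Km concentrations of substrates (10 uM D-luciferin, 10 uM ATP) in Tris acetate pH 7.5 buffer; luminescence output.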
SMN2 splice enh = enhancers of SMN2 splice variant expression; HEK293 SMN2-luciferase splicing reporter, luminescence, 30-36 h; Potency, µM (highest dose often 46.1 µM), without a hit: at the highest dose activity change, positive = activation, actives largely listed as activators; 210,000 compounds, 2.8% hits; AID 1458; further: % of control where 0% means no effect; nearly all actives have a fitted effect of over 55% in size
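HEK293 cells carry an SMN2 minigene-luciferase reporter in which exon 7 inclusion puts luciferase in frame. Cells were seeded at 2000 cells/well, attached for 10-12 hours, then exposed to compounds for 30-36 hours at 37C before ONE-Glo luminescence.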
ELG1 repair inh = blocks ELG1-dependent DNA repair in HEK293T cells. HEK293T ELG1-luciferase reporter, luminescence, 16 h; DNA damage induced by 5-fluorouridine. Potency, µM (top dose mostly 46.1 µM), without a hit: top-dose activity change, negative = inhibition, actives largely listed as inhibitors. 330,000 compounds, 2.3% hits. AID 504467; further: on the % scale 0 is the no-effect control and ±100 the full control effect; nearly all actives have a fitted effect of over 55% in size
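Reporter activity after DNA damage by 5-fluorouridine is monitored. Compound-treated cells incubate 16 hr at 37 °C, then ONE-Glo is added for 30 min before luminescence reading.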
ELG1 genotoxic = inducers of genotoxicity in HEK293T ELG1-luciferase cells | HEK293T ELG1-luciferase reporter, luminescence, 16 h | Potency, µM (series often up to 46 µM), inactives show at the highest dose activity change, positive = activation, most hits filed as activators | 330,000 compounds, 1.3% hits; further: % of control where 0% means no effect; nearly all actives have a fitted effect of over 60% in size
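Genotoxic stress is detected as increased luminescence from luciferase-tagged ELG1 in HEK293T cells, measured with ONE-Glo after a 16 hr treatment at 37 °C.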
Rab9 prom act = activators of Rab9 promoter; Huh7 Rab9 promoter-luciferase reporter, luminescence, 24 h; Potency, µM (doses to about 9.22 µM), for inactives: at the highest dose activation, negative = inhibition, usual class: activators; 320,000 compounds, 2.8% hits; AID 485297; further: % of control where 0% means no effect; nearly all actives have a fitted effect of over 60% in size
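Steps: seed 1500 Huh7 Rab9-luc cells per well, rest 2 h at 37 °C; add compound in DMSO; incubate 24 h; add luciferase reagent, 10 min ambient; read luminescence.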
Starred values were filed as active, the others as inactive; ? = inconclusive; . = not tested or not shown; [ ] = dose if it differs, or a comment. Compounds with a hit are over-represented: about 9.2% of the library has one in this group of screens. The call rests on the fitted dose curve; in most records, active means well fitted curve in the direction sought with a large enough effect; inconclusive means small, poorly fitted or top-dose-only effect, or another doubt; inactive means no such curve, though single readings can be large; an effect the other way counts as inactive or inconclusive. Potency means the concentration at half of the fitted maximal effect.

SMILES	NPC1 prom act	FLuc modulator	SMN2 splice enh	ELG1 repair inh	ELG1 genotoxic	Rab9 prom act
CCOc1ccc(C(=O)CCCC(=O)c2ccc(OCC)cc2)cc1	?	6.75µM*	.	?	?	18.6%
Cc1ccc(CN2CCSc3ccc(C(=O)NCCc4ccccc4)cc32)cc1	.	-11.8%	12.6µM*	.	.	.
O=C(CCN1C(=O)C2C3CCC(C3)C2C1=O)OCC(=O)c1ccccc1 (stereo not drawn)	-0.8%	13.5µM*	.	3.0%	0.2%	-1.8%
Cc1ccc(C(=O)/C=C/c2cn(CN3CCN(C)CC3)c3ccccc23)cc1	?	4.78µM*	14.4%	?	14.6µM*	?
Cc1[nH]nc2ncc(C(=O)c3cc(F)ccc3O)cc12	6.8%	-1.1%	-3.4%	18.4µM*	-8.5%	-2.9%
O=C(C1CCN(S(=O)(=O)c2cccc3nsnc23)CC1)N1CCc2ccccc21	1.1%	3.1%	-30.2%	?	-4.6%	1.4%
O=C(CN1C(=O)c2ccc([N+](=O)[O-])cc2C1=O)NCCC1=CCCCC1	-0.8%	-19.3%	.	-1.7%	-0.1%	2.5%
Cc1ccc(C(=O)N/C(=C/c2ccco2)C(=O)OCN2C(=O)c3ccccc3C2=O)cc1	-2.3%	10.7µM*	-1.2%[1.84 µM]	16.0%	1.5%	-3.4%
O=C(NCC(c1cccs1)S(=O)(=O)c1cccs1)c1ccccc1 (stereo not drawn)	.	3.9%	.	.	.	.
CCC(C)(C)c1nnc(NC(=O)c2cccc([N+](=O)[O-])c2)s1	20.3%	19µM*	?	?	13.7%	22.3%
COc1ccccc1C(=O)Nc1ccc2c(c1)OCO2	?	13.5µM*	17.9%	?	14.6µM*	2.51µM*
Nc1nc(CSc2ccccn2)nc(Nc2ccccc2)n1	2.82µM*	9.53µM*	11.2µM*	?	?	1.41µM*
CCc1nc2oc3cc(OC)ccc3c(=O)c2c(=O)n1-c1ccccc1	?	-9.7%	25.1µM*	?	?	?
CCc1ccc(-n2cc(-c3ccc(F)cc3)[n+]3c2SCCC3)cc1	-32.2%	1.7%	-44.9%	4.61µM*	-16.5%	-29.8%
COc1cccc(C2C=C(c3ccc(OC)cc3OC)Nc3nnnn32)c1 (stereo not drawn)	-8.9%	?	-39.3%	18.4µM*	-15.0%	-17.8%
O=[N+]([O-])c1cc(-c2nc(-c3ccncc3)no2)cc([N+](=O)[O-])c1	17.2%	2.6%	.	-3.0%	-3.5%	25.6%
Cc1nc2ccc(NC(=O)Cc3cccc(F)c3)cc2s1	21.2%	19µM*	26.8%	?	12.0%	29.9%
Cc1ccccc1Nc1nnc(SCC2CCCCO2)s1 (stereo not drawn)	0.708µM*	2.39µM*	11.2µM*	?	?	2.82µM*
CCN(CC)C(=O)Cn1c(=O)n(Cc2ccc(C(=O)NCCc3ccc(OC)c(OC)c3)cc2)c(=O)c2ccccc21	.	-17.4%	6.4%	.	.	.
Cc1ccccc1OCCC(=O)OCC(=O)Nc1ccc2[nH]c(=O)[nH]c2c1	0.3%	3.3%	.	2.8%	-5.2%	-3.1%
CCC1CCCCN1C(=O)COC(=O)c1cccs1 (stereo not drawn)	.	.	.	29.4%	3.0%	.
O=C(c1c[nH]c2ccccc12)N1CCN(c2ccccc2)CC1	-1.2%	-15.9%	13.8%	3.8%	-5.3%	14.3%
CC(=O)Nc1ccc2nc3ccccc3nc2c1	2.82µM*	19µM*	.	?	20.6µM*	3.98µM*
CCN(c1ccccc1)S(=O)(=O)c1nnc(NC(=O)C(C)C)s1	1.1%	0.4%	.	9.0%	10.8%	-6.6%
O=C(CN1C(=O)/C(=C/c2cccc(Cl)c2)SC1=S)NC1C=CS(=O)(=O)C1 (stereo not drawn)	-0.7%	2.69µM*	.	14.9%	8.9%	-0.6%
Cc1onc(-c2ccccc2)c1C(=O)Nc1nc2c(s1)CCCC2	3.6%	-2.1%	-9.5%	1.2%	4.1%	-4.2%
COC(=O)N/N=C/c1cn(CCCOc2ccccc2)c2ccccc12	?	-20.1%	-22.9%	16.4µM*	-5.0%	?
CCN(C(=O)c1c(C)oc2ncnc(N3CCCCC3)c12)c1cc(C)ccc1C	.	-7.6%	.	.	.	.
CCc1ccc(CNC(=O)c2ccc(NC(=O)N3CCCCc4ccccc43)cc2)cc1	.	-17.7%	.	.	.	.
